Measured values published in PubChem BioAssay (Tox21).
Active and inactive are the calls of the source. Calls come from the whole dose curve; as a rule, active = well fitted curve in the direction sought with a large enough effect in the repeat runs; inconclusive = weak or mixed curves; inactive = flat fitted curve, though single readings scatter.

assay: qHTS assay to test for compound auto fluorescence at 590 nm (red) in HEK293 cells (AID 720679); conditions: red autofluorescence 540/590 nm; series mostly up to 91.3 µM
Description: National Center for Advancing Translational Sciences [NCATS]
NIH Chemical Genomics Center [NCGC]
U.S. Environmental Protection Agency [EPA]
National Institutes of Environmental Health Sciences [NIEHS]
National Toxicology Program [NTP]
U.S. Food and Drug Administration [FDA]
Compound auto fluorescence often interferes with screening of the compound library against various biological targets and signaling pathways. Some of these compounds may have fluorophoric properties. Such properties may interfere with the assay outputs resulting in false positives and/or negatives. To decrease such complications and ensure the compound activities are relevant in terms of biological response, the Tox21 10K compound library was screened for auto fluorescence.
From the fluorophores used as reporter signals in our screening assays, the auto fluorescence equivalencies of compounds against three fluorophores have been evaluated: Triamterene, Fluorescein and Rose Bengal sodium for blue, green and red fluorescence, respectively. The fluorescence intensities were measured using Excitation/Emission wavelengths at 405/460nm, 485/535nm and 540/590nm for blue, green and red labels, respectively. This assay includes the red fluorescence data.
Tox21 Assay Protocol Summary:
2,000 HEK293 cells in 5 uL of culture medium containing 10% dialyzed FBS per well were dispensed into black wall/clear bottom 1536-well plates using a Multidrop Combi Dispenser (Thermo Scientific). The assay plates were incubated for 4-5 hr at 37C to allow cell attachment to the well bottom, followed by the transfer of 23 nL compound or DMSO vehicle by a pintool work station (Kalypsys, San Diego, CA). After the assay plates were incubated overnight at 37C and 5% CO2, fluorescence intensities in the assay plates were measured by an Envision (PerkinElmer, Shelton, CT) plate reader using three labels for measuring blue, green and red fluorescence at […] 460, 535 and 590nm respectively.

| SMILES | outcome |
| --- | --- |
| CC/C(=N\OC/C=C/Cl)C1=C(O)CC(C2CCOCC2)CC1=O (stereo not given) | inactive |
| ClCCCCBr | inactive |
| O=C1c2ccccc2C(=O)C1C(=O)C(c1ccccc1)c1ccccc1 | inactive |
| C=CCOC(C)=O | inactive |
| COP(=S)(Oc1cc(Cl)c(Br)cc1Cl)c1ccccc1 (stereo not given) | inactive |
| CC(C)N(CCC(C(N)=O)(c1ccccc1)c1ccccn1)C(C)C (stereo not given) | inactive |
| CC(Cl)Cl | inactive |
| CN(N=O)c1ccc([N+](=O)[O-])cc1 | inactive |
| CC(=O)CCC(C)=O | inactive |
| Nc1ccc(N=Nc2ccc(-c3ccc(N=Nc4c(S(=O)(=O)O)cc5cc(S(=O)(=O)O)c(N=Nc6ccccc6)c(O)c5c4N)cc3)cc2)c(N)c1 | inactive |
| BrCCCCBr | inactive |
| Nc1nc(N)nc(N)n1 | inactive |
| Cc1ccc(N)cc1C | inactive |
| O=[N+]([O-])c1ccccc1CCl | inactive |
| C=C(C#N)CCC#N | inactive |
| C=CC(=O)NCNC(=O)C=C | inactive |
| O=C(NCc1cccnc1)Nc1ccc([N+](=O)[O-])cc1 | inactive |
| c1ccc(C2CC2)c(OCC2=NCCN2)c1 | inactive |
| O=NN1CCNCC1 | inactive |
| CCN(C)N=O | inactive |

| SMILES | outcome |
| --- | --- |
| O=C(O)C(F)(F)C(F)(F)C(F)(F)C(F)(F)C(F)(F)C(F)(F)C(F)(F)C(F)(F)C(F)(F)C(F)(F)F | inactive |
| N#Cc1cc(I)c(O)c(I)c1 | inactive |
| NCC(CC(=O)O)c1ccc(Cl)cc1 (stereo not given) | inactive |
| ClCc1ccccc1 | inactive |
| N#CCc1ccccc1 | inactive |
| CCc1ccc(C(=O)NN(C(=O)c2cc(C)cc(C)c2)C(C)(C)C)cc1 | inactive |
| C=CC[C@]1(O)CC[C@H]2[C@@H]3CCC4=CC(=O)CCC4=C3C=C[C@@]21C | inactive |
| [O-][Cl+]O | inactive |
| Clc1ccc(C2(Cn3cncn3)CC(Br)CO2)c(Cl)c1 (stereo not given) | inactive |
| CCCCN=C=O | inactive |
| O=S(=O)(Cl)c1ccccc1 | inactive |
| c1ccoc1 | inactive |
| O=S1(=O)OC(c2cc(Br)c(O)c(Br)c2)(c2cc(Br)c(O)c(Br)c2)c2ccccc21 | inactive |
| CCCCCC[N+](=O)[O-] | inactive |
| O=Cc1ccc(Cl)cc1Cl | inactive |
| O=C(CBr)OCc1ccccc1 | inactive |
| NC(=O)C(Cl)(Cl)Cl | inactive |
| COP(=S)(OC)Oc1ccc([N+](=O)[O-])cc1Cl | inactive |
| N#CCC#N | inactive |
| C(=NC1CCCCC1)=NC1CCCCC1 | inactive |
